# PubChem BioAssay (Tox21)
# “And” between values parts separate entries of the source, which are not always exact repeats. Equal values may be shown once. Records with an inconclusive call do not appear. The source made the active and inactive calls. Unless noted, calls come from the whole dose curve; as a rule, active = well fitted curve in the direction sought with a large enough effect in the repeat runs; inconclusive = weak or mixed curves; inactive = no such curve, though single readings can be large; an effect the other way counts as inactive or inconclusive.
# Legend:
# [1] = qHTS assay to identify small molecule antagonists of the peroxisome proliferator-activated receptor delta (PPARd) signaling pathway - cell viability counter screen (AID 743213); note: nearly all actives have a fitted effect of over 50% in size; note: potency is the fitted concentration of half-maximal effect
# Procedure, shortened: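 Viability counter-screen, qHTS format: PPARd-bla HEK293H, L165041 300 nM final, 17 h compound exposure at 37 C, CellTiter-Glo luminescence after 30 min RT.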
# [2] = qHTS assay to identify small molecule agonists of the farnesoid-X-receptor (FXR) signaling pathway - cell viability counter screen (AID 743218); note: nearly all actives have a fitted effect of over 45% in size; note: potency is the fitted concentration of half-maximal effect
# Procedure, shortened: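 Quantitative HTS counter screen measuring ATP-based viability via CellTiter-Glo luminescence in HEK 293T cells carrying a UAS-driven beta-lactamase reporter, after 16 h compound exposure at 37 C.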
# [3] = biological target: Bile acid receptor (Homo sapiens) (UniProt Q96RI1); experiment: qHTS assay to identify small molecule agonists of the farnesoid-X-receptor (FXR) signaling pathway (AID 743220; active = well fitted activation curve with a large enough effect in the signal ratio in the repeat runs, not every such curve was filed as active; the % refers to the signal ratio)
# Chain of Bile acid receptor (Homo sapiens) (Q96RI1 whole entry, looked up): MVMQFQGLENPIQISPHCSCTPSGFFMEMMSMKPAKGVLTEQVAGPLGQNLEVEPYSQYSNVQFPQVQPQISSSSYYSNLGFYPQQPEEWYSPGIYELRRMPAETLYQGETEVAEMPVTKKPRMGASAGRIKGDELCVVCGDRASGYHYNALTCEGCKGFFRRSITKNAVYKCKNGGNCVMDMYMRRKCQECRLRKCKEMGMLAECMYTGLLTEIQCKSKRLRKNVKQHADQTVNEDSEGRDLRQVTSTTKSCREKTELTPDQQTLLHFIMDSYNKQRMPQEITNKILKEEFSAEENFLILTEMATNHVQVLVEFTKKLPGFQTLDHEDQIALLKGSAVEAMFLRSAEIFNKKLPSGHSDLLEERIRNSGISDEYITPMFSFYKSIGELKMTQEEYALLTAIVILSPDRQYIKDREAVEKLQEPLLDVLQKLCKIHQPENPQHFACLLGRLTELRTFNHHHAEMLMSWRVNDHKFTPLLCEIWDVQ
# Procedure, shortened: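 FXR-UAS-bla HEK 293T cells carrying a UAS-driven beta-lactamase reporter were plated for 5 h at 37C/5% CO2, then exposed to DMSO-dissolved Tox21 10K compounds for 16 h at 37C. A LiveBLAzer B/G FRET substrate was loaded for 2 h at room temperature before fluorescence reading.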
# [4] = qHTS assay to identify small molecule antagonists of the farnesoid-X-receptor (FXR) signaling pathway - cell viability counter screen (AID 743221; active = well fitted cell-killing curve with a large enough effect in the repeat runs, not every such curve was filed as active; note: nearly all actives have a fitted effect of over 50% in size; note: potency is the fitted concentration of half-maximal effect)
# Procedure, shortened: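 Compound effects on cell number were measured as CellTiter-Glo luminescence in HEK 293T cells expressing FXR-UAS-bla, after 16 h at 37 C with 50 uM CDCA (final).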
# [5] = qHTS assay to identify small molecule agonists of the vitamin D receptor (VDR) signaling pathway - cell viability counter screen (AID 743224); note: nearly all actives have a fitted effect of over 50% in size; note: potency is the fitted concentration of half-maximal effect
# Procedure, shortened: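 CellTiter-Glo viability readout on VDR-bla cells, measured after 16 h of compound treatment at 37C in the same wells.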
# [6] = biological target: Bile acid receptor (Homo sapiens) (UniProt Q96RI1); experiment: qHTS assay to identify small molecule antagonists of the farnesoid-X-receptor (FXR) signaling pathway (AID 743217; active = well fitted inhibition curve with a large enough effect in the signal ratio in the repeat runs, not every such curve was filed as active; the % refers to the signal ratio)
# Procedure, shortened: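 Test compounds are pin-transferred onto FXR-bla HEK 293T cells, then chenodeoxycholic acid is added at 50 uM final. After 16 h at 37 °C, LiveBLAzer B/G substrate is applied for 2 h at room temperature and fluorescence read.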
# [7] = biological target: Vitamin D3 receptor (Homo sapiens) (UniProt P11473); experiment: qHTS assay to identify small molecule agonists of the vitamin D receptor (VDR) signaling pathway (AID 743222; calls by dose curve)
# Chain of Vitamin D3 receptor (Homo sapiens) (P11473 whole entry, looked up): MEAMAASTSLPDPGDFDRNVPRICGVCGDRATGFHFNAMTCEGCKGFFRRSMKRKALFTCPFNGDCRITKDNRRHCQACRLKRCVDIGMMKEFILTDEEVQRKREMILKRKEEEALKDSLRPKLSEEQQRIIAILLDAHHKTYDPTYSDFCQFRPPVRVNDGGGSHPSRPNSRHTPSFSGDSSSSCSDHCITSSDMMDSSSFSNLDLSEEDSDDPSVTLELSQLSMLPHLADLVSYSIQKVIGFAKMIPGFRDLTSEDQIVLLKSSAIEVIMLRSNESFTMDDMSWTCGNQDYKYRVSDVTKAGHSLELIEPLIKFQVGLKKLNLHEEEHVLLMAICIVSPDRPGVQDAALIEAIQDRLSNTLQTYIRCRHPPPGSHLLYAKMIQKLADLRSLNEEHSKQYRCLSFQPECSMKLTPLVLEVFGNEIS
# Procedure, shortened: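 Tox21 cell reporter format: VDR-bla line, 16 h compound exposure in 5% CO2 at 37C, then fluorescence intensity after 2 h with LiveBLAzer B/G FRET substrate.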
# [8] = biological target: Vitamin D3 receptor (Homo sapiens) (UniProt P11473); experiment: qHTS assay to identify small molecule antagonists of the vitamin D receptor (VDR) signaling pathway (AID 743223; active = well fitted inhibition curve with a large enough effect in the signal ratio in the repeat runs, not every such curve was filed as active; the % refers to the signal ratio; note: potency is the fitted concentration of half-maximal effect)
# Procedure, shortened: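 Beta-lactamase activity in VDR-bla cells is measured by FRET substrate fluorescence (2 h, room temperature) after cells spend 16 h at 37C with test compound and 3 nM final 1alpha,25-dihydroxyvitamin D3.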
# [9] = biological target: Peroxisome proliferator-activated receptor delta (Homo sapiens) (UniProt Q03181); experiment: qHTS assay to identify small molecule antagonists of the peroxisome proliferator-activated receptor delta (PPARd) signaling pathway (AID 743215; active = well fitted inhibition curve with a large enough effect in the signal ratio in the repeat runs, not every such curve was filed as active; the % refers to the signal ratio;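 note: cells stimulated with agonist L165041 at 300 nM final during compound exposure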; note: potency is the fitted concentration of half-maximal effect)
# Chain of Peroxisome proliferator-activated receptor delta (Homo sapiens) (Q03181 whole entry, looked up): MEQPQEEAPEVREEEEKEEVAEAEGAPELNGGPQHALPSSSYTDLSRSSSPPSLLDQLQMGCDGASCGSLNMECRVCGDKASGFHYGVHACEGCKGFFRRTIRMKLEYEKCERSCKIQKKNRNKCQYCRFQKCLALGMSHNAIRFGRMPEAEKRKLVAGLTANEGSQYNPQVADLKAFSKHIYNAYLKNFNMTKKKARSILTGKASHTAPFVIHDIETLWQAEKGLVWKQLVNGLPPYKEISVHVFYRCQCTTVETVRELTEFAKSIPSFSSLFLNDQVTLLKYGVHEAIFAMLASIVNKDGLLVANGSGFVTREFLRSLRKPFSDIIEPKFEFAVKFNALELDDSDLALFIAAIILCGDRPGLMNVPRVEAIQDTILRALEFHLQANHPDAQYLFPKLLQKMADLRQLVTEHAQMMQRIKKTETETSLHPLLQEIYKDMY
# Procedure, shortened: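 Here, a reporter line (HEK293H, beta-lactamase under a UAS) measures PPARd signaling. Compounds are tested against agonist L165041 at 300 nM final concentration over 17 h at 37 C, with fluorescence read after substrate.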
smiles,measurement,setting,value
C[C@H]1O[C@@H](O[C@H]2[C@@H](O)C[C@H](O[C@H]3[C@@H](O)C[C@H](O[C@H]4CC[C@@]5(C)[C@H](CC[C@@H]6[C@@H]5CC[C@]5(C)[C@@H](C7=CC(=O)OC7)CC[C@]65O)C4)O[C@@H]3C)O[C@@H]2C)C[C@H](O)[C@@H]1O,Potency,[1],19.6 nM (active) and 84.1 nM (active)
same,Potency,[2],0.0311 µM (active)
same,outcome,[3],inactive
same,Potency,[4],0.0139 µM (active)
same,Potency,[5],15.6 nM (active) and 106 nM (active)
O=C(CBr)c1ccc(O)cc1,Potency,[1],inactive
same,Potency,[6],inactive
same,Potency,[2],inactive
same,Potency,[7],inactive
CCCCN(CCCC)C(=S)[S-].CCCCN(CCCC)C(=S)[S-].[Zn+2],Potency,[1],12.3 µM (active)
same,Potency,[2],8.7 µM (active)
same,Potency,[4],13.8 µM (active)
same,Potency,[5],5.49 µM (active)
CCCCCCCCCCCCCCCC[N+](C)(C)C,Potency,[1],21.1 µM (active) and 3.89 µM (active)
same,Potency,[2],14.9 µM (active) and 43.6 µM (active)
same,Potency,[4],23.7 µM (active) and 49 µM (active)
same,Potency,[5],21.1 µM (active) and 24.5 µM (active)
CCCCCCCCCCCCCC[P+](CCCCCC)(CCCCCC)CCCCCC (tested in a mixture with another compound),Potency,[1],11 µM (active)
same,Potency,[2],7.76 µM (active)
same,Potency,[4],6.92 µM (active)
same,Potency,[5],3.09 µM (active)
CC(=O)[O-].CC(=O)[O-].[Hg+2],Potency,[1],3.47 µM (active)
same,Potency,[2],1.1 µM (active)
same,Potency,[4],3.09 µM (active)
same,Potency,[5],1.74 µM (active)
CCCCCCCCCC[N+](C)(C)CCCCCCCCCC,Potency,[1],19.5 µM (active)
same,Potency,[2],49 µM (active)
same,Potency,[4],54.9 µM (active)
same,Potency,[8],43.6 µM (active)
same,Potency,[5],19.5 µM (active)
C=CC(=O)OCCCCOC(=O)C=C,Potency,[1],43.6 µM (active)
same,Potency,[2],54.9 µM (active)
CCOC(=O)C1(c2ccccc2)CCN(CCC(C#N)(c2ccccc2)c2ccccc2)CC1,Potency,[1],inactive
same,Potency,[2],inactive
same,outcome,[3],inactive
same,Potency,[4],inactive
same,Potency,[5],inactive
CN(C)S(=O)(=O)N(SC(F)(Cl)Cl)c1ccccc1,Potency,[1],27.5 µM (active)
same,Potency,[2],38.9 µM (active)
same,Potency,[4],43.6 µM (active)
same,Potency,[5],15.5 µM (active)
[Hg+2].[I-].[I-],Potency,[1],3.47 µM (active)
same,Potency,[2],3.09 µM (active)
same,Potency,[4],3.89 µM (active)
same,Potency,[5],1.55 µM (active)
CN(C)C(=S)[S-].CN(C)C(=S)[S-].[Cu+2],Potency,[1],3.36 µM (active)
same,Potency,[2],0.946 µM (active)
same,Potency,[4],2.38 µM (active)
same,Potency,[5],1.5 µM (active)
CC(=O)[O-].CC(=O)[O-].O.O.[Cd+2],Potency,[1],19.2 µM (active)
same,Potency,[2],1.53 µM (active)
same,Potency,[4],1.21 µM (active)
same,Potency,[5],1.21 µM (active)
[Cd+2].[Cl-].[Cl-],Potency,[1],7.83 µM (active) and 1.23 µM (active)
same,Potency,[2],11.1 µM (active) and 6.16 µM (active)
same,Potency,[4],12.4 µM (active) and 19.5 µM (active)
same,Potency,[5],1.75 µM (active) and 1.23 µM (active)
CC(=O)[O-].[Tl+],Potency,[1],inactive
same,Potency,[2],inactive
same,Potency,[4],inactive
same,Potency,[5],inactive
CN(C)[C@@H]1C(=O)C(C(N)=O)=C(O)[C@@]2(O)C(=O)C3=C(O)c4c(O)ccc(Cl)c4[C@@](C)(O)[C@H]3C[C@@H]12,Potency,[1],inactive
same,Potency,[2],inactive
same,outcome,[3],inactive
same,Potency,[4],inactive
same,Potency,[5],inactive
C=CC(=O)OCC(COC(=O)C=C)(COC(=O)C=C)COC(=O)C=C,Potency,[1],12.3 µM (active)
same,Potency,[2],7.76 µM (active)
same,Potency,[4],21.9 µM (active)
same,Potency,[5],7.76 µM (active)
CN(C)C(=S)S,Potency,[1],5.45 µM (active) and 7.76 µM (active)
same,Potency,[2],0.386 µM (active)
same,Potency,[4],612 nM (active) and 4.36 µM (active)
same,Potency,[8],inactive
same,Potency,[5],50 µM (active) and 1.09 µM (active) and 9.77 µM (active)
Cc1c(Cl)c(=O)oc2cc(OP(=O)(OCCCl)OCCCl)ccc12,Potency,[1],inactive
same,Potency,[2],inactive
same,Potency,[4],inactive
same,Potency,[5],inactive
O=[N+]([O-])O.O=[N+]([O-])O.[Cd],Potency,[1],5.49 µM (active)
same,Potency,[2],12.3 µM (active)
same,Potency,[4],6.16 µM (active)
same,Potency,[5],1.74 µM (active)
O=CC(Br)(Br)Br,Potency,[1],48.8 µM (active)
same,Potency,[2],13.8 µM (active)
same,Potency,[4],24.5 µM (active)
same,Potency,[5],17.3 µM (active)
CC[C@H](C)[C@H]1O[C@]2(C=C[C@@H]1C)C[C@@H]1C[C@@H](C/C=C(\C)[C@@H](O[C@H]3C[C@H](OC)[C@@H](O[C@H]4C[C@H](OC)[C@@H](O)[C@H](C)O4)[C@H](C)O3)[C@@H](C)/C=C/C=C3\CO[C@@H]4[C@H](O)C(C)=C[C@@H](C(=O)O1)[C@]34O)O2,Potency,[1],9.15 µM (active)
same,Potency,[2],12.9 µM (active)
same,Potency,[4],12.9 µM (active)
same,Potency,[5],7.27 µM (active)
CCN,Potency,[1],inactive
same,Potency,[2],inactive
same,Potency,[4],inactive
CC(C)[C@H](C(=O)O[C@H](C#N)c1cccc(Oc2ccccc2)c1)c1ccc(Cl)cc1,Potency,[1],inactive
same,Potency,[4],inactive
CC(C)CCCCCCCOP(=O)(Oc1ccccc1)Oc1ccccc1,Potency,[9],inactive
same,Potency,[5],inactive
Oc1ccc(C(=C(Cl)Cl)c2ccc(O)cc2)cc1,Potency,[9],19.5 µM (active)
same,outcome,[3],inactive
same,Potency,[4],inactive
same,Potency,[5],48.9 µM (active)
Clc1ccc(CSC(Cn2ccnc2)c2ccc(Cl)cc2Cl)cc1 (stereo unspecified),Potency,[1],33.5 µM (active)
same,Potency,[4],23.7 µM (active)
same,Potency,[7],inactive
same,Potency,[5],29.8 µM (active)
CC(C)[C@H](C(=O)OC(C#N)c1cccc(Oc2ccccc2)c1)c1ccc(OC(F)F)cc1 (stereo partly specified),Potency,[1],inactive
same,outcome,[3],inactive
same,Potency,[4],inactive
same,Potency,[7],inactive
same,Potency,[5],inactive
S=C(SSC(=S)N1CCCCC1)N1CCCCC1,Potency,[1],0.168 µM (active)
same,Potency,[4],0.211 µM (active)
same,Potency,[5],0.168 µM (active)
CC(C)(O)c1cnn2c(-c3ccc(F)c(-c4c(F)cccc4C#N)c3)cnc2n1,Potency,[1],inactive
same,Potency,[5],27.5 µM (active)
